Calls of active or inactive are those of the source. Calls come from the whole dose curve; as a rule, active = well fitted curve in the direction sought with a large enough effect; inactive = no such curve, though single readings can be large or run the other way.
Test: qHTS for small molecule inhibitors of Yes1 kinase: Counter Assay (AID 686950);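 note: no kinase present so only ADP-Glo detection of a fixed ADP amount is tested; luminescence from ADP-Glo reporting ADP in a fixed ATP and ADP mixture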
Conditions: series mostly up to 76.9 µM
Method in brief: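 ADP-Glo luminescence read after a 60 min room-temperature incubation of compound with an ATP/ADP mix (0.08 mM/0.02 mM) and no kinase, following a 20 min compound preincubation. Signal scaled between ATP+ADP (max) and 0.1 mM ATP-only (min) wells; Tris pH 7.5, Mg2+, DTT.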

SMILES	outcome
Cc1ccc(NC(=O)c2ccc(CN3CCN(C)CC3)cc2)cc1Nc1nccc(-c2cccnc2)n1	inactive
Nc1nc(Cl)nc2c1ncn2[C@H]1C[C@H](O)[C@@H](CO)O1	inactive
Cc1cccc(-c2[nH]ncc2-c2ccc3ncccc3n2)n1	inactive
COc1cc(Nc2c(C#N)cnc3cc(OCCCN4CCN(C)CC4)c(OC)cc23)c(Cl)cc1Cl	inactive
CC(C)c1ccc2c(c1)c(SC(C)(C)C)c(CC(C)(C)C(=O)O)n2Cc1ccc(Cl)cc1	inactive
Nc1cccc2c1CN(C1CCC(=O)NC1=O)C2=O (centres undefined)	inactive
CCN(CCO)CCCC(C)Nc1ccnc2cc(Cl)ccc12 (centres undefined)	inactive
CCOC(=O)C1=C(O)C(=O)N(Cc2ccccc2)C1	inactive
CCN(CC)CCOc1ccc(Nc2ncc3cc(-c4c(Cl)cccc4Cl)c(=O)n(C)c3n2)cc1	inactive
CC(C)C[C@H](NC(=O)[C@H](Cc1ccccc1)NC(=O)c1cnccn1)B(O)O	inactive
CCOC(=O)C(C)Oc1cccc2c(=O)n(CC(=O)Nc3ccc4c(c3)OCCO4)ccc12 (centres undefined)	inactive
Oc1ccc(-c2nc(-c3ccc(F)cc3)c(-c3ccncc3)[nH]2)cc1	inactive
O=C(NOCC1CC1)c1ccc(F)c(F)c1Nc1ccc(I)cc1Cl	inactive
NS(=O)(=O)c1cc(C(=O)O)c(NCc2ccco2)cc1Cl	inactive
Cc1ccc(Nc2nccc(N(C)c3ccc4c(C)n(C)nc4c3)n2)cc1S(N)(=O)=O	inactive
C[C@@H](N)C1CCC(C(=O)Nc2ccncc2)CC1 (some centres undefined)	inactive
O=Nc1c(-c2c(O)[nH]c3cc(Br)ccc23)[nH]c2ccccc12	inactive
Cc1cccc(C#Cc2ccccc2)n1	inactive
S=c1nc[nH]c2nc[nH]c12	inactive
